Screening data: PubChem, The Scripps Research Institute Molecular Screening Center
M1 PAM: human CHRM1 positive allosteric modulation. CHO-K1 hM1, Fluo-8 calcium fluorescence, ACh EC20; 0% = ACh EC20, 100% = maximal ACh. activation, % at 3 µM. 0.088% of 360,000 active; in the data active = activation above about 19%, passing the limit was not always enough
Target sequence (P11229 whole entry, looked up): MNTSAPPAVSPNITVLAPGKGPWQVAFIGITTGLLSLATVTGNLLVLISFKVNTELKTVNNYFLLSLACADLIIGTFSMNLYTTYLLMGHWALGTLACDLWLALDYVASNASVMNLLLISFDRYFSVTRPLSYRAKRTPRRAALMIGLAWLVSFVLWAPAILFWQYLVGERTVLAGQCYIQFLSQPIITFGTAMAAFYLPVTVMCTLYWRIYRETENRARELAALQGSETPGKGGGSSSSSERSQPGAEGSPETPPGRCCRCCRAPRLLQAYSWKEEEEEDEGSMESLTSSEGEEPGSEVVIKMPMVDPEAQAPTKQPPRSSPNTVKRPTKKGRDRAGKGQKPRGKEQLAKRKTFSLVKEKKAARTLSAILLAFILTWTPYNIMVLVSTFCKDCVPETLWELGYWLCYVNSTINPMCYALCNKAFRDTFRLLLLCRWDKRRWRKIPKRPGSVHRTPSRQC
CHRM1 antagonist: antagonists of human M1 muscarinic receptor; P11229; CHO-K1 hM1, Fluo-8 calcium fluorescence, ACh EC80 antagonist; inhibition, % at 3 µM; 1.3% of 360,000 active; AID 588852;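 active = percent inhibition above its own plate's cutoff, namely the mean of that plate's compound wells plus 3 SD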;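 also: peak over basal fluorescence ratio during 140 s after agonist addition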
M1 ag parental: M1 agonist counterscreen hit in parental CHO-K1 cells. 0.48% of 360,000 active. activation, % at 3 µM. Fluo-8 calcium fluorescence; scaled to maximal ATP response, vehicle zero; in the data active = activation above about 15%;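 also: untransfected CHO-K1 host cells lacking M1 receptor as counterscreen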
CHRM1 agonist: agonists of human M1 muscarinic receptor; P11229; 0.33% of 360,000 active; CHO-K1 hM1, Fluo-8 calcium fluorescence, agonist mode; 0% DMSO, 100% acetylcholine EC100; activation, % at 3 µM;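 active = activation above the run's mean compound activation plus 3 SD, cut at about 16% in these data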;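 also: peak over basal fluorescence ratio within a 140 s kinetic read after compound addition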
CHO-K1 Ca antag: counter-screen for M1 antagonists: effect in parental CHO-K1 cells. inhibition, % at 3 µM. 0.6% of 360,000 active. ATP-induced calcium, Fluo-8 fluorescence;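 active = inhibition above a per-plate cutoff, the plate's mean sample inhibition plus 3 SD, cut at about 24% in these data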
M1 PAM parental: nonselective activator or artifact in parental CHO-K1 calcium assay; ATP EC20, Fluo-8 calcium fluorescence; 0% at ATP EC20, 100% at ATP max; activation, % at 3 µM; 0.02% of 360,000 active; AID 602247;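 active = activation above the run cutoff, the mean activation of all test compounds plus 3 SD, cut at about 40% in these data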;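 also: peak over basal fluorescence ratio in a 140 s read after ATP addition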
Hits are given with their value; - = inactive; . = not tested or not shown. A selection: hits, their analogues and other compounds. The true share with any hit is near 2.3%.

SMILES	M1 PAM	CHRM1 antagonist	M1 ag parental	CHRM1 agonist	CHO-K1 Ca antag	M1 PAM parental
CC(C)n1c(SCC(=O)Nc2ccc(N3CCOCC3)cc2)nnc1-c1ccco1	-	-	-	-	-	-
CN(CC(=O)NCCc1ccc(S(N)(=O)=O)cc1)CC(=O)Nc1cccc(F)c1	-	-	-	-	-	-
COc1ccc(/C=N/NC(=O)c2nc(-c3ccccc3)n(-c3ccccc3)n2)cc1OC	-	-	-	-	25	-
N#Cc1cc([N+](=O)[O-])ccc1N1CCN(c2ccccc2O)CC1	-	-	-	-	-	-
CC[N+](CC)(CC)CCC(O)(c1ccccc1)C1CCCCC1 (stereo not given)	-	98	-	-	-	-
CC1CCCN(c2ccc(C(=O)OCC(=O)N3c4ccccc4Sc4ccccc43)cc2[N+](=O)[O-])C1 (stereo not given)	-	35	-	-	-	-
COc1ccc(S(=O)(=O)N(CC(=O)Nc2ccc3c(c2)OCO3)c2ccccc2OC)cc1	-	31	-	-	-	-
Cn1c(CCN2CCN(c3ccccc3)CC2)nc2cc(NC(=O)c3ccco3)ccc21	-	46	-	-	-	-
CN(C)S(=O)(=O)c1ccc(NC(=O)c2cc(-c3cccs3)nc3ccccc23)cc1	-	41.7	-	-	-	-
C=CC[C@@H](CC(=O)N(CCO)Cc1ccccc1)C(=O)NC[C@H](OC(=O)[C@@H](CC=C)Cc1ccc(F)cc1)c1ccccc1	-	34	-	-	-	-
O=C1C=C(c2cccnc2)CCC1	-	-	-	-	-	-
c1ccc(-c2nc(SCc3nc4ccccc4[nH]3)c3oc4ccccc4c3n2)cc1	-	-	-	-	-	-
Oc1ccc(C[C@H]2CN([C@@H](Cc3ccc(O)cc3)CN3CCC[C@@H]3CN3C(=S)NC[C@@H]3Cc3ccccc3)C(=S)N2CCc2ccccc2)cc1	-	-	-	-	34	-
O=C(CNC(=O)c1ccccc1F)N/N=C/c1cn[nH]c1-c1ccccc1	-	41.4	-	-	-	-
COc1ccc(C2c3cc(OC)c(OC)cc3CCN2C(=O)c2ccccc2)cc1OC (stereo not given)	-	-	-	-	-	-
CCCCNc1c(-c2cccc(-c3ccc(OC)cc3)c2)nc2ccc(C)cn12	-	59.0	-	-	-	-
Nc1nonc1NC(=O)NN=C1CCCCC1	-	-	-	-	-	-
O=C(Oc1ccc2c(c1)O/C(=C\c1ccncc1)C2=O)c1cccs1	-	-	-	-	-	-
COc1ccc(Br)cc1CN(C)C(=O)c1ccccc1OCc1c(C)noc1C	-	-	-	-	-	-
O=C(Nc1ccccc1F)c1c[nH]c(=O)[nH]c1=O	-	39.5	-	-	-	-
Cn1c(=O)c(N)c2c3c(c(Br)ccc31)C(=O)c1ccccc1-2	-	-	31.7	16.2	-	-
CC(CNCc1ccc2c(c1)OCO2)NCc1ccc2c(c1)OCO2 (stereo not given)	-	-	-	-	-	43.1
CCN(CC)c1ccc(C=C2C(=O)OC3(CCCCC3)OC2=O)cc1	-	-	-	-	-	-
CC(C)NC(=O)OC1CC2CC1[C@H]1CCCCN1C2=O (stereo not given in full)	.	.	-	.	-	-
CN(C)CCOC1c2ccccc2CSc2ccccc21 (stereo not given)	-	99.0	-	-	-	-
SMILES	M1 PAM	CHRM1 antagonist	M1 ag parental	CHRM1 agonist	CHO-K1 Ca antag	M1 PAM parental
O=C(COC(=O)C1CCN(S(=O)(=O)c2ccc3c(c2)OCCO3)CC1)Nc1ccc(C(F)(F)F)cc1	-	-	-	-	24	-
C[N+]1(CC#CC(O)(c2ccccc2)c2ccccc2)CCCC1	-	100	-	-	-	-
Cc1ccc(NC(=O)c2ccc(OC(=O)c3ccco3)cc2)cc1	-	-	-	-	-	-
O=C(Nc1ccccc1Cl)c1cc(C2CCCCN2C(=O)C2CCCCC2)on1 (stereo not given)	-	-	-	-	-	-
CC1CCCN(S(=O)(=O)c2ccc(NC(=O)Cc3ccc(S(=O)(=O)N4CCOCC4)s3)cc2)C1 (stereo not given)	-	-	-	-	25	-
CCN1CCN(c2ccc(NC(=O)c3ccc4c(c3)OCO4)cc2)CC1	-	-	-	-	-	-
CC(C)(C)OC(=O)N1CCCC(C(=O)Nc2ccc(C(=O)NCCc3ccccc3)cc2)C1 (stereo not given)	-	-	-	-	-	-
CCOC(=O)/C(=C\c1ccccc1)C(=O)CCN1CCOCC1	-	-	-	-	-	-
CCn1c2c(c(=N)c3c1CCC3)CCCC2	-	-	-	-	-	-
O=C(CCN1C(=O)c2ccccc2C1=O)N(CCO)Cc1ccccc1	-	101	-	-	-	-
Cc1ccc(S(=O)(=O)N(C)C[C@@H]2OCCCC[C@@H](C)Oc3ccc(NS(=O)(=O)c4c(C)noc4C)cc3C(=O)N([C@H](C)CO)C[C@@H]2C)cc1	-	-	-	-	-	-
CC(C)(C)c1ccc(C(=O)NC(CC(=O)O)c2ccc(OC3CCCC3)cc2)cc1 (stereo not given)	-	-	-	-	-	-
COc1ccc(C(=O)c2cnc(/N=C/N(C)C)s2)cc1	-	-	-	-	33	-
CC(=O)c1c(C)[nH]c(C(=O)COC(=O)C2(C)CC2(Cl)Cl)c1C (stereo not given)	-	-	20	-	-	-
CC1Cc2ccccc2N1C(=O)CN1CCCCC1 (stereo not given)	-	-	-	-	-	-
O=C(NC(NC(=S)Nc1ccc(Cl)cc1)C(Cl)(Cl)Cl)c1ccco1 (stereo not given)	-	-	-	-	-	-
COc1ccc(N2CCN(S(=O)(=O)c3cccc4nsnc34)CC2)cc1	-	-	-	-	-	-
COc1ccc([C@H]2C[C@H](O)[C@@H](n3cc(COC(=O)c4ccccc4)nn3)CN2CC2CCCCC2)cc1	-	-	-	-	-	-
CN(C)S(=O)(=O)n1cc(/C=C(\NC(=O)c2ccccc2F)C(=O)NCCCn2ccnc2)c2ccccc21	-	-	-	-	-	-
CCC1CCCCN1CCCNC(=O)CNC(=O)c1nn(-c2ccc(OC)cc2)c(=O)c2ccccc12 (stereo not given)	-	40	-	-	-	-
COc1ccccc1CCN=C(N)NS(=O)(=O)c1ccc(C)cc1	-	-	17.4	-	-	-
O=C(Nc1ccc(O)c(-c2nc3ccccc3s2)c1)C1=COCCO1	-	79	-	-	-	-
COc1ccccc1NC(=O)C(=O)NCc1ccncc1	-	-	-	-	25.3	-
Cc1ccsc1C1C(C#N)=C(N)N(N(C)C)C2=C1C(=O)CCC2 (stereo not given)	-	39.1	-	-	-	-
O=[N+]([O-])c1ccc2[nH]ncc2c1	-	-	-	-	-	-
Cc1ccc(S(=O)(=O)Nc2cccc(C(=O)NCC3(N4CCCCC4)CCCCC3)c2)cc1F	-	-	-	-	-	-
O=C(c1cn(-c2ccccc2)nc1-c1ccc(F)cc1)N1CCCCC1	-	-	17	-	-	-
Fc1ccc(N2CCN(C(=S)NCc3ccco3)CC2)cc1	-	-	-	-	-	-
Fc1ccc2c(c1)Sc1ccc(Cl)cc1CC2N1CCN(CCC2OCCO2)CC1 (stereo not given)	-	75	-	-	-	-
